Laboratory results: the supplement of paper PMC6555819

Experiments:
Assay in all cases: PBM binding z-score (relative to random genomic background probes); higher = stronger binding; sequences stand for … in GC…GCGATTGACAGCGTAGAATGAAGG
[1] = system: RARb homodimer (NR concentration 270 nM)
Procedure, shortened: (§1)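 Random background probes are the reference for binding z-scores. These scores derive from regression-normalized fluorescence on custom Agilent 4×180K protein-binding microarrays incubated 1 h with ligand-free nuclear receptor dimers. Binding was detected with antibodies against each partner (one per run).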

[2] = system: RARg:RXRa (NR concentration 270 nM, RXRa partner concentration 90 nM)
Procedure, shortened: as §1

[3] = system: RARg homodimer (NR concentration 270 nM)
Procedure, shortened: as §1

[4] = system: RXRa DBDmut IVT, anti-RXR (DBD mutation: RXRa K156A/R161A, NR concentration 90 nM)
Procedure, shortened: as §1

[5] = system: RXRa homodimer (NR concentration 180 nM)
Procedure, shortened: as §1

[6] = system: THRa:RXRa (NR concentration 90 nM, RXRa partner concentration 90 nM)
Procedure, shortened: as §1

[7] = system: THRa homodimer (NR concentration 90 nM)
Procedure, shortened: as §1

[8] = system: VDR homodimer (NR concentration 270 nM)
Procedure, shortened: as §1

TCTTGTAGATCAGTAGGTTAAGAAAGCTGGCCAA
PBM binding z-score [1]: 0.381
PBM binding z-score [2]: -0.0974
PBM binding z-score [3]: -0.231
PBM binding z-score [4]: 0.997
PBM binding z-score [5]: 0.365
PBM binding z-score [6]: 0.204
PBM binding z-score [7]: 0.0296
PBM binding z-score [8]: 0.104

GTTCCAAGGTGAATAGGTCGTTGATGAGTAGGCG
PBM binding z-score [1]: 2.22
PBM binding z-score [2]: 2.74
PBM binding z-score [3]: 1.76
PBM binding z-score [4]: 0.23
PBM binding z-score [5]: 1.72
PBM binding z-score [6]: 2.4
PBM binding z-score [7]: 0.975
PBM binding z-score [8]: 0.742

TAGCCTTGGTCATTCAGGGGCCAGTATAGAAAGC
PBM binding z-score [1]: 1.09
PBM binding z-score [2]: 2.02
PBM binding z-score [3]: 0.792
PBM binding z-score [4]: -0.76
PBM binding z-score [5]: 0.416
PBM binding z-score [6]: 0.75
PBM binding z-score [7]: -0.852
PBM binding z-score [8]: -0.456

ATCGATAGGTCGAGGTGAGTATAGAGAAAGGGAA
PBM binding z-score [1]: 1.05
PBM binding z-score [2]: 1.68
PBM binding z-score [3]: 2.13
PBM binding z-score [4]: -0.314
PBM binding z-score [5]: 1.47
PBM binding z-score [6]: 1.63
PBM binding z-score [7]: 0.0105
PBM binding z-score [8]: -0.206

CGAACTAGGTCAAGCACAGTGAATCTCCGCACGC
PBM binding z-score [1]: 2.96
PBM binding z-score [2]: 4.27
PBM binding z-score [3]: 4.61
PBM binding z-score [4]: 1.82
PBM binding z-score [5]: 2.84
PBM binding z-score [6]: 2.72
PBM binding z-score [7]: 1.27
PBM binding z-score [8]: 0.357

CGAACTAGGCCAAGGACAGTGAATCTCCGCACGC
PBM binding z-score [1]: 0.591
PBM binding z-score [2]: -0.0156
PBM binding z-score [3]: 0.663
PBM binding z-score [4]: 0.163
PBM binding z-score [5]: -0.0922
PBM binding z-score [6]: 1.35
PBM binding z-score [7]: 0.94
PBM binding z-score [8]: -0.0931

TGTACAGGGTCAAAGGCCAGAGTACGAATGTCGA
PBM binding z-score [1]: 3.31
PBM binding z-score [2]: 5.52
PBM binding z-score [3]: 4.74
PBM binding z-score [4]: 2.86
PBM binding z-score [5]: 6.85
PBM binding z-score [6]: 3.43
PBM binding z-score [7]: 0.326
PBM binding z-score [8]: 2.65
